Data from the supplement of paper PMC12024424.
Counter-ions that a name gives are not always drawn.

tested on: Staphylococcus aureus Sa2 (MRSA, cystic fibrosis isolate); experiment: growth reduction vs untreated control (OD550); higher = stronger antibacterial activity; settings: 0.1 mM; 24 h
Method: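 Single-dose screen of the MedChem Express Drug Repurposing Library (0.1 mM, 1% DMSO) against planktonic MRSA S. aureus Sa2 (CF isolate) in TSB in 96-well plates, 37 °C aerobic, 24 h. Assays were run in triplicate and repeated twice.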

Compound | growth reduction [%]
C[C@H]1Cc2c([nH]c3cc(Cl)c(F)cc23)[C@@]2(N1)C(=O)Nc1ccc(Cl)cc12 [Cipargamin] | 100
Cc1cccc(Nc2ccccc2C(=O)O)c1C [Mefenamic acid] | 97.3
O=c1[nH]cnc2c1cnn2[C@@H]1O[C@H](CO)[C@@H](O)[C@H]1O [Allopurinol riboside] | 99.9
CC(=C(CCOC(=O)C(C)C)SSC(CCOC(=O)C(C)C)=C(C)N(C=O)Cc1cnc(C)nc1N)N(C=O)Cc1cnc(C)nc1N (stereo in doubt) [Sulbutiamine] | 97
CC(OC(=O)c1ccc(Cc2c(O)c3ccccc3oc2=O)cc1)(C(F)(F)F)C(F)(F)F [Tecarfarin] | 100
Cc1c(Cl)cccc1Nc1ccccc1C(=O)O [Tolfenamic Acid] | 100
Cc1nc2c([nH]1)-c1ccccc1N(C(=O)c1ccc(NC(=O)c3ccccc3-c3ccccc3)cc1)CC2 [Conivaptan (hydrochloride)] | 90.4
C=CC(=O)Nc1cc(Nc2nccc(-c3cn(C4CC4)c4ccccc34)n2)c(OC)cc1N(C)CCN(C)C [Almonertinib (hydrochloride)] | 100
CC1=C(C)C(=O)C(CCCCCCCCCC[P+](c2ccccc2)(c2ccccc2)c2ccccc2)=CC1=O [Visomitin] | 100
CCC(c1ccccc1)c1c(O)c2ccccc2oc1=O (stereo not given) [Phenprocoumon] | 94.6
C1CCC(C(CC2CCCCN2)C2CCCCC2)CC1 (stereo not given) [Perhexiline maleate] | 100
CCCc1nc2c(C)cc(-c3nc4ccccc4n3C)cc2n1Cc1ccc(-c2ccccc2C(=O)O)cc1 [Telmisartan] | 91.8
CC(C)COc1ccc(CNC(=O)N(Cc2ccc(F)cc2)C2CCN(C)CC2)cc1 [Pimavanserin tartrate] | 100
Cc1c(Cl)c(C)[n+]([O-])c(Cl)c1-c1noc(-c2cc(O)c(O)c([N+](=O)[O-])c2)n1 [Opicapone] | 99.2
CCOC(=O)Nc1ccc(NCc2ccc(F)cc2)nc1N [Flupirtine (Maleate)] | 100
Clc1ccc(CSC(Cn2ccnc2)c2ccc(Cl)cc2Cl)cc1 (stereo not given) [Sulconazole (nitrate)] | 93.4
CCCCc1oc2ccc(NS(C)(=O)=O)cc2c1C(=O)c1ccc(OCCCN(CCCC)CCCC)cc1 [Dronedarone] | 96.5
CC(C)(C)NC(=O)N[C@H](C(=O)N1C[C@H]2[C@@H]([C@H]1C(=O)NC(CC1CCC1)C(=O)C(N)=O)C2(C)C)C(C)(C)C (stereo not given in full) [Boceprevir] | 91.4
CNC(=O)c1cc(Oc2ccc(NC(=O)Nc3ccc(Cl)c(C(F)(F)F)c3)c(F)c2)ccn1 [Regorafenib (monohydrate)] | 100
COc1cc2/c(=N/c3ccc(Br)cc3F)nc[nH]c2cc1OCC1CCN(C)CC1 [Vandetanib] | 100
Nc1ncccc1-c1nc2ccc(-c3ccccc3)nc2n1-c1ccc(C2(N)CCC2)cc1 [Miransertib] | 97.6
CC(C)OC(=O)CCC/C=C\C[C@@H]1[C@@H](/C=C/[C@@H](O)COc2cccc(C(F)(F)F)c2)[C@H](O)C[C@@H]1O [Travoprost] | 100
COc1cc2c(Oc3ccc(NC(=O)C4(C(=O)Nc5ccc(F)cc5)CC4)cc3F)ccnc2cc1OCCCN1CCOCC1 [Foretinib] | 94.8
CC/C(=C(\c1ccccc1)c1ccc(OCCN(C)C)cc1)c1ccccc1 [Tamoxifen] | 100
C#C[C@]1(O)CC[C@H]2[C@@H]3CCc4cc(O)ccc4[C@H]3CC[C@@]21C [Ethynyl Estradiol] | 99.9
NC(=O)N1CCC(CC(=O)N2CCC([C@H]3c4ncc(Br)cc4CCc4cc(Cl)cc(Br)c43)CC2)CC1 [Lonafarnib] | 94.3
CCc1cc(-c2noc(-c3cc(OC)nc(C4CCCC4)c3)n2)cc(C)c1OC[C@@H](O)CO [Cenerimod] | 100
O=C(NCC12CC3CC(CC(C3)C1)C2)c1cc(CCCNCCCO)ccc1Cl [AZD9056 (hydrochloride)] | 100
C=C[C@@H]1C[C@]1(NC(=O)[C@@H]1C[C@@H]2CN1C(=O)[C@H](C(C)(C)C)NC(=O)O[C@@H]1C[C@H]1CCCCCc1nc3ccc(OC)cc3nc1O2)C(=O)NS(=O)(=O)C1CC1 [Grazoprevir potassium salt] | 97.2
C=CC(=O)Nc1cccc(Oc2nc(Nc3ccc(N4CCN(C)CC4)c(F)c3)nc3[nH]ccc23)c1 [Avitinib (maleate)] | 100
